Assay results reported in ChEMBL document CHEMBL1961873, “Compounds: GSK PKIS; Assays: Nanosyn kinase panel” (2012).

How the values were obtained:
[1] = target: T1, Serine/threonine-protein kinase Nek9 (Homo sapiens) (UniProt Q8TD19); conditions: at 1 µM;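 also: each value is a mean percent inhibition of NEK9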
T1 sequence (whole entry): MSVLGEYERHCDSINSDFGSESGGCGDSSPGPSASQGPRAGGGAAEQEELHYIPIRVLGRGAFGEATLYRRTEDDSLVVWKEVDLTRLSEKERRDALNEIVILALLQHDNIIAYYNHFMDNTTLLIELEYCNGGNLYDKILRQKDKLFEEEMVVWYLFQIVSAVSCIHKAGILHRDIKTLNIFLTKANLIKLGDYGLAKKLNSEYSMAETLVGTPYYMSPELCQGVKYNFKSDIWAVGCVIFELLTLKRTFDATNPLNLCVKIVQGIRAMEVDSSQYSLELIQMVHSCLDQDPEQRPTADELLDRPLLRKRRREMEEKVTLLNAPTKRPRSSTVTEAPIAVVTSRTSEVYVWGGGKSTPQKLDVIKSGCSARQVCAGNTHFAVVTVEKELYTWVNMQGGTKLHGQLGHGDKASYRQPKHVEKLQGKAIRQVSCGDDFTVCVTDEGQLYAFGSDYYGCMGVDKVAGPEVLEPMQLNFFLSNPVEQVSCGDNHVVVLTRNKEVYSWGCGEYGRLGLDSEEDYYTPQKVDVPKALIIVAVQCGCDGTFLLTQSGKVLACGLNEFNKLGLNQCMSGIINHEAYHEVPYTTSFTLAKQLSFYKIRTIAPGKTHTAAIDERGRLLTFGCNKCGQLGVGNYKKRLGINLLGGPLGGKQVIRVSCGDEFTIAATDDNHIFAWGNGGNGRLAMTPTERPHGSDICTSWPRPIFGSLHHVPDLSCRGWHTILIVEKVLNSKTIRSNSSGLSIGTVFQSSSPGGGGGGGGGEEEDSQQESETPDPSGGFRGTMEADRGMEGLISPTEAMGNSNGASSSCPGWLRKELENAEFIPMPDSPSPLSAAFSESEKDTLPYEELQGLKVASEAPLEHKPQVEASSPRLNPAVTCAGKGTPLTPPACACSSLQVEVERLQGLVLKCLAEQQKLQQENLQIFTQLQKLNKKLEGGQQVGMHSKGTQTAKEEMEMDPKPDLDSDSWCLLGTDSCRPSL

[2] = target: Serine/threonine-protein kinase PLK1 (Homo sapiens) (UniProt P53350); conditions: at 0.1 µM
[3] = target: Serine/threonine-protein kinase PLK1 (Homo sapiens) (UniProt P53350); conditions: at 1 µM
[4] = target: T2, Dual specificity protein kinase TTK (Homo sapiens) (UniProt P33981); conditions: at 0.1 µM
T2 sequence (whole entry): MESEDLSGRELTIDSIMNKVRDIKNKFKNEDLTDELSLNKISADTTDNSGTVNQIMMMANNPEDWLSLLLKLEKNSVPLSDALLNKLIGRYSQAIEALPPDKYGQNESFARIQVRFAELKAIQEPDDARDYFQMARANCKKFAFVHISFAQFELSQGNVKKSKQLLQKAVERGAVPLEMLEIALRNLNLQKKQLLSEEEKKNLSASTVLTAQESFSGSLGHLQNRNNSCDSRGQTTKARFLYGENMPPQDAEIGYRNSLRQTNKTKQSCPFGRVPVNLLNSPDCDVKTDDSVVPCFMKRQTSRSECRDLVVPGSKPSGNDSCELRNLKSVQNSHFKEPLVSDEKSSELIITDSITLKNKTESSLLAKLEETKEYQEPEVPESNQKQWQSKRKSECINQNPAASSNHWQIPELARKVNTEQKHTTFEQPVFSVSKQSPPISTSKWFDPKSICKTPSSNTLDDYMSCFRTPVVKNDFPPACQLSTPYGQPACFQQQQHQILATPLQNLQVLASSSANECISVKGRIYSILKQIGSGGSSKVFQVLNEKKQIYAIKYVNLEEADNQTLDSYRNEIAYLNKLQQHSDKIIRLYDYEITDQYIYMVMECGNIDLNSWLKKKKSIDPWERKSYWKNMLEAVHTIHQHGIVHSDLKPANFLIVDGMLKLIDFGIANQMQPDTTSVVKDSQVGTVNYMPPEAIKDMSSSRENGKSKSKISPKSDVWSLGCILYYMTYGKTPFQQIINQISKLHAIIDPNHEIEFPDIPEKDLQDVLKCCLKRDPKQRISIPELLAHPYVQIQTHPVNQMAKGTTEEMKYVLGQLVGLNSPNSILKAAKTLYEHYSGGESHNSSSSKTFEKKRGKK

[5] = system: T3, Receptor-type tyrosine-protein kinase FLT3 (Homo sapiens), P36888 [D835Y]; conditions: at 1 µM
T3 sequence (whole entry): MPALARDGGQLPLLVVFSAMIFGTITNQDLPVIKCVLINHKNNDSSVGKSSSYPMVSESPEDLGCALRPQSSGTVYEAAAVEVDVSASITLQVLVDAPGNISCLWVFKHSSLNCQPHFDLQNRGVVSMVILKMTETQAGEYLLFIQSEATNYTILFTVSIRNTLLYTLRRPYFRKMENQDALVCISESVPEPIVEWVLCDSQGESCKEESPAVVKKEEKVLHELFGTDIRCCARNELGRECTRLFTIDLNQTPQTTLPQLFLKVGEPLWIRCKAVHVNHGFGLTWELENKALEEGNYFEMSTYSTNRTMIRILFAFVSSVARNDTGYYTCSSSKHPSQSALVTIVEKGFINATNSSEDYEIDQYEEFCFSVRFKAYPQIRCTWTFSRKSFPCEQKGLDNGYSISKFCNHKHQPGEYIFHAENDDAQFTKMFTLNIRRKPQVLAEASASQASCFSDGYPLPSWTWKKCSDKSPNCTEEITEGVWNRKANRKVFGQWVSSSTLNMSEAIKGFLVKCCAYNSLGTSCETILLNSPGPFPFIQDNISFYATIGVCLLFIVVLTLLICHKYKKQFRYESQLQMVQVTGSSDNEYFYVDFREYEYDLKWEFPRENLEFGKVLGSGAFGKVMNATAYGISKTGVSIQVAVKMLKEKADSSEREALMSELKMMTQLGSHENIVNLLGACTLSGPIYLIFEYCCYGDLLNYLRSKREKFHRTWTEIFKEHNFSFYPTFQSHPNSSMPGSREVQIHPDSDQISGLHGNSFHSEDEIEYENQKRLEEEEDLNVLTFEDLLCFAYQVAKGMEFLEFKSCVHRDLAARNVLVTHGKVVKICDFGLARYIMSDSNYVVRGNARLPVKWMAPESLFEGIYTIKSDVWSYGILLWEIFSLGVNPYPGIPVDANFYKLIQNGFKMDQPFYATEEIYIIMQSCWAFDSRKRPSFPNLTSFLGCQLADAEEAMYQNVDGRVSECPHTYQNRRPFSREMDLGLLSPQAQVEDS

[6] = target: Vascular endothelial growth factor receptor 3 (Homo sapiens) (UniProt P35916); conditions: at 0.1 µM
[7] = target: Vascular endothelial growth factor receptor 3 (Homo sapiens) (UniProt P35916); conditions: at 1 µM
[8] = target: Macrophage colony-stimulating factor 1 receptor (Homo sapiens) (UniProt P07333); conditions: at 0.1 µM
Sequence of Macrophage colony-stimulating factor 1 receptor (Homo sapiens) (P07333 whole entry): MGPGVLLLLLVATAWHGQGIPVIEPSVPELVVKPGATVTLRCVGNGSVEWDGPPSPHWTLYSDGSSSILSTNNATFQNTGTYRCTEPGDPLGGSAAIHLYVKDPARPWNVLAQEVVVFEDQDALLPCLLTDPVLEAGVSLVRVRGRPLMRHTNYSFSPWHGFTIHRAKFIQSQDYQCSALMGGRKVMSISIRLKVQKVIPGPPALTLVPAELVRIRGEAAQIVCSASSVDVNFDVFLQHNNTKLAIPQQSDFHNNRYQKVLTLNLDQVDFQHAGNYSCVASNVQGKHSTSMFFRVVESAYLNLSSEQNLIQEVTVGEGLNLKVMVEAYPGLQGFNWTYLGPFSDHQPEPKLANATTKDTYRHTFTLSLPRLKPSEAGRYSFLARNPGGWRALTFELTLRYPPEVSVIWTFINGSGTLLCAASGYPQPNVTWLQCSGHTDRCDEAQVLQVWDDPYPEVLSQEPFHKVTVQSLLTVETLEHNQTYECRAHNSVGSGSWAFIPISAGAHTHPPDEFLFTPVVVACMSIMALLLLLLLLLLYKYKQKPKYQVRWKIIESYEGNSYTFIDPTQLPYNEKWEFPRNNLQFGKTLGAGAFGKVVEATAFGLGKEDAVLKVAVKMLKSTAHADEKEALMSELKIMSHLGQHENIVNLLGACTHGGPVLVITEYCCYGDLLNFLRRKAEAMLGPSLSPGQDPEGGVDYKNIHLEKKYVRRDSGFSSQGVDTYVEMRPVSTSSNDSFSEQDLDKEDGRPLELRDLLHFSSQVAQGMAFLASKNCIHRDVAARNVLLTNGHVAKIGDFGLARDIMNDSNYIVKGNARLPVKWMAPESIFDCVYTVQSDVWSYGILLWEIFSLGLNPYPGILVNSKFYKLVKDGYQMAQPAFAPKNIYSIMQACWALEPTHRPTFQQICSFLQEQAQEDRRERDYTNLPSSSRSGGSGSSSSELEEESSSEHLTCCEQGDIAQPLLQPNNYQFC

[9] = target: Macrophage colony-stimulating factor 1 receptor (Homo sapiens) (UniProt P07333); conditions: at 1 µM
[10] = target: Tyrosine-protein kinase Fyn (Homo sapiens) (UniProt P06241); conditions: at 0.1 µM
Sequence of Tyrosine-protein kinase Fyn (Homo sapiens) (P06241 2-537 limits assumed): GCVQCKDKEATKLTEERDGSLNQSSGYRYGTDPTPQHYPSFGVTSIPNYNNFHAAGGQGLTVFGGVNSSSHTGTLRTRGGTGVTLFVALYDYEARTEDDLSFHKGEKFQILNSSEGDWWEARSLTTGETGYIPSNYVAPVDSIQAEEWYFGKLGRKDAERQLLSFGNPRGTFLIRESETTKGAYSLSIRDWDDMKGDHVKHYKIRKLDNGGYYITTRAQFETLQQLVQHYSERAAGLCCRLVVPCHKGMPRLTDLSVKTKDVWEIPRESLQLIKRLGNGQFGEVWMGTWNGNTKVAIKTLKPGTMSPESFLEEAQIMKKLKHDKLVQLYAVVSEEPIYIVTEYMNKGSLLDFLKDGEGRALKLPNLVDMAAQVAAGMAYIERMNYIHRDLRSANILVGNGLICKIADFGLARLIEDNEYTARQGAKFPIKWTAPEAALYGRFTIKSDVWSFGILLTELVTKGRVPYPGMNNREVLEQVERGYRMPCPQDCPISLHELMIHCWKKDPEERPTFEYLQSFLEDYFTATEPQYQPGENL

[11] = target: Tyrosine-protein kinase Fyn (Homo sapiens) (UniProt P06241); conditions: at 1 µM
[12] = target: Tyrosine-protein kinase HCK (Homo sapiens) (UniProt P08631); conditions: at 0.1 µM
Sequence of Tyrosine-protein kinase HCK (Homo sapiens) (P08631 2-526 limits assumed): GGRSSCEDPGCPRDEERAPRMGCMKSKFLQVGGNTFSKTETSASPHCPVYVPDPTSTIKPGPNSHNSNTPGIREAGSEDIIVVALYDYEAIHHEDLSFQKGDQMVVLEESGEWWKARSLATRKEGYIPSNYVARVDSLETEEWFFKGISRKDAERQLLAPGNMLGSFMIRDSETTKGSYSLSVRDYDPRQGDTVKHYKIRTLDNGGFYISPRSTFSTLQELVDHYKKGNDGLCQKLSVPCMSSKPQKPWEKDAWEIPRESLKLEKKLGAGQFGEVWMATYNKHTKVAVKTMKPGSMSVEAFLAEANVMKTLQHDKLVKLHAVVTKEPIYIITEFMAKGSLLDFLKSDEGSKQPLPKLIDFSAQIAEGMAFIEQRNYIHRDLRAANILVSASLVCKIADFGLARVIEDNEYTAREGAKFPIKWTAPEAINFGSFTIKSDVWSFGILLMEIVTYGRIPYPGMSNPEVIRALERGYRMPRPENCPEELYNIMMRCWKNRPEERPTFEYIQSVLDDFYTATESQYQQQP

[13] = target: Tyrosine-protein kinase HCK (Homo sapiens) (UniProt P08631); conditions: at 1 µM
[14] = target: Insulin-like growth factor 1 receptor (Homo sapiens) (UniProt P08069); conditions: at 0.1 µM
Sequence of Insulin-like growth factor 1 receptor (Homo sapiens) (P08069 31-736 limits assumed): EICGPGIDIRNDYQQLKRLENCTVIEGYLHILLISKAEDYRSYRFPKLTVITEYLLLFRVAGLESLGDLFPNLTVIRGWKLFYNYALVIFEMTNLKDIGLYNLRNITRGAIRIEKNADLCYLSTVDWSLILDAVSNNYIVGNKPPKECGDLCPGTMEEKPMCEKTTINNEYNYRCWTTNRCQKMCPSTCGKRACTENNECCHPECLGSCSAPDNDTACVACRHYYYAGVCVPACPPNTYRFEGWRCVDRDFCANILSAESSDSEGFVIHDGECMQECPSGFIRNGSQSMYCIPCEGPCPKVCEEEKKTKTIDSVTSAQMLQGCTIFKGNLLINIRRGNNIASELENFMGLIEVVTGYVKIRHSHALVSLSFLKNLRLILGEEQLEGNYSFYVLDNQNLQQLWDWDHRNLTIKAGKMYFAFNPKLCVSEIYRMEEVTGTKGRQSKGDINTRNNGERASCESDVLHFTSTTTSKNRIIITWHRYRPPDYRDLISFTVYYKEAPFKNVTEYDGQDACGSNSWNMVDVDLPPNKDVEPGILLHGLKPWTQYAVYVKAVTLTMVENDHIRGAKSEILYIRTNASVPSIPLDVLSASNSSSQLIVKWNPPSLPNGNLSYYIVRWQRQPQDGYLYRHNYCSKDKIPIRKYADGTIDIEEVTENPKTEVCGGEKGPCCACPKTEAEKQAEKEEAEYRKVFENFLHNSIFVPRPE
Sequence of Insulin-like growth factor 1 receptor (Homo sapiens) (P08069 741-1367 limits assumed): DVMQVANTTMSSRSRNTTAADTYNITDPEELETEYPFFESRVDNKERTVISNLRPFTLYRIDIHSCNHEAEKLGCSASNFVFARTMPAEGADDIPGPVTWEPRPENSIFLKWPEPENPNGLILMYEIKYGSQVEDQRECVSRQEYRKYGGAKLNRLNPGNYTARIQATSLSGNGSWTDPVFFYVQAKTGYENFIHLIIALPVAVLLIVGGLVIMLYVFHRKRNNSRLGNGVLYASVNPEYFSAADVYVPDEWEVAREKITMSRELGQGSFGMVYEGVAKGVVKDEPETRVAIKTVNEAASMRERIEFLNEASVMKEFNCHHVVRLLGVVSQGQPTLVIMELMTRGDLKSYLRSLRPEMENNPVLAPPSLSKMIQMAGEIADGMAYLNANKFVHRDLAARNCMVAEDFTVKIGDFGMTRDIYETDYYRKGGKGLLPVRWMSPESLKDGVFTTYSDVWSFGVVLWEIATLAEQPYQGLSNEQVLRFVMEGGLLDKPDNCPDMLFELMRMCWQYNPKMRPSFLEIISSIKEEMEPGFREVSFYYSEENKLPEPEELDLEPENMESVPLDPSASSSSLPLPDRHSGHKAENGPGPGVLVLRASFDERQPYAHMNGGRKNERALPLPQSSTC

[15] = target: Insulin-like growth factor 1 receptor (Homo sapiens) (UniProt P08069); conditions: at 1 µM
[16] = target: Insulin receptor (Homo sapiens) (UniProt P06213); conditions: at 0.1 µM
[17] = target: Insulin receptor (Homo sapiens) (UniProt P06213); conditions: at 1 µM
[18] = target: Insulin receptor-related protein (Homo sapiens) (UniProt P14616); conditions: at 0.1 µM
Sequence of Insulin receptor-related protein (Homo sapiens) (P14616 27-742 limits assumed): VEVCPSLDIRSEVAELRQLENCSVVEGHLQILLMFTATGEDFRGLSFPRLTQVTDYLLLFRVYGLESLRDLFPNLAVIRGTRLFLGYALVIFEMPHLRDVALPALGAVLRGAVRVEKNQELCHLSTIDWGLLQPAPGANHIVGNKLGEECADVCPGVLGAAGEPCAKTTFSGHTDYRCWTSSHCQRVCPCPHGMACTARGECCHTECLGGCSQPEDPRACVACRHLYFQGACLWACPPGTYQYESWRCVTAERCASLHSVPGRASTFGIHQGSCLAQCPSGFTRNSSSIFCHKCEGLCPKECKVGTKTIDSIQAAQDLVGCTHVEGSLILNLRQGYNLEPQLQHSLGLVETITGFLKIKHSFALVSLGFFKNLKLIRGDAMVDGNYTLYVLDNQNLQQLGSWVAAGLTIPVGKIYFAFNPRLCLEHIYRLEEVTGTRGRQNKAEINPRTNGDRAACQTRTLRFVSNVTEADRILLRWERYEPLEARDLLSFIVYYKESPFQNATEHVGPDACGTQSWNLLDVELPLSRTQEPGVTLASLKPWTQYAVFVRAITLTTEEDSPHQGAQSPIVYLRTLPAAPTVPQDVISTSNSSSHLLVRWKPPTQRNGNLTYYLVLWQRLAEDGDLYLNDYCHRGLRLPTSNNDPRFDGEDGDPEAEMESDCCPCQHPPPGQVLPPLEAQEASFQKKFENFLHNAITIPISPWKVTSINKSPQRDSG
Sequence of Insulin receptor-related protein (Homo sapiens) (P14616 747-1297 limits assumed): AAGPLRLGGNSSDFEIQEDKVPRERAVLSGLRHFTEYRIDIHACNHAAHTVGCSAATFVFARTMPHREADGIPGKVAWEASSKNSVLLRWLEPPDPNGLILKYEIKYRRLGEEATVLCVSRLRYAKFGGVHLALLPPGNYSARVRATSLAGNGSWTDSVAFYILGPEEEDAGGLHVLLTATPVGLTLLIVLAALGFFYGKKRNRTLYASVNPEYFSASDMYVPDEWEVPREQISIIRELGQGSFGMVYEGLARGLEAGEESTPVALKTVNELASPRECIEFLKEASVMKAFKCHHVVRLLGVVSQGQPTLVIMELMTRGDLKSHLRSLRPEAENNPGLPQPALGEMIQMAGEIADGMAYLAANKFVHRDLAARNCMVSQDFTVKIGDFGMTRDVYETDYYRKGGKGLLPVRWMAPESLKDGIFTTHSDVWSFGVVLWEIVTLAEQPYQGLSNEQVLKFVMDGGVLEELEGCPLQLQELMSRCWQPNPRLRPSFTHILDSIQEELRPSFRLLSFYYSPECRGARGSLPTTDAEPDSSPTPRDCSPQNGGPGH

[19] = target: Insulin receptor-related protein (Homo sapiens) (UniProt P14616); conditions: at 1 µM
[20] = target: T4, Tyrosine-protein kinase ITK/TSK (Homo sapiens) (UniProt Q08881); conditions: at 0.1 µM;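 also: mean percent inhibition of ITK from the GSK PKIS screen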
T4 sequence (whole entry): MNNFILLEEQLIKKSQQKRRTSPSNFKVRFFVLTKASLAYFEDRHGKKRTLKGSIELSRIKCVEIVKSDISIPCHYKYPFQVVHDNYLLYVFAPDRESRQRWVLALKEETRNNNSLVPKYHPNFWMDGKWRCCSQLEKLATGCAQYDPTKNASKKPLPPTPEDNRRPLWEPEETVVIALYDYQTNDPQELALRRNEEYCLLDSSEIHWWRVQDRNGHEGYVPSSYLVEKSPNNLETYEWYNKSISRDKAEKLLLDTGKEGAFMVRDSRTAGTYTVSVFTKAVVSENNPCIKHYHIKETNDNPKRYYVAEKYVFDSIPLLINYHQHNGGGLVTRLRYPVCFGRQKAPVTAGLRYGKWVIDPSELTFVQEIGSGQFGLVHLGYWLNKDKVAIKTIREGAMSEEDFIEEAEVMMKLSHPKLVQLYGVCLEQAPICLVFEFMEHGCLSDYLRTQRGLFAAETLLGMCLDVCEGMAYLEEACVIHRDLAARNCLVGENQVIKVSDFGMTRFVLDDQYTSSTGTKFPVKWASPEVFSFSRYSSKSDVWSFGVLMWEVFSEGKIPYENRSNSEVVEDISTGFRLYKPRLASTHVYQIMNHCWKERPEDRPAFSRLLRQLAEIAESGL

SMILES | inhibition [1] | inhibition [2] | inhibition [3] | inhibition [4] | inhibition [5] | inhibition [6] | inhibition [7] | inhibition [8] | inhibition [9] | inhibition [10] | inhibition [11] | inhibition [12] | inhibition [13] | inhibition [14] | inhibition [15] | inhibition [16] | inhibition [17] | inhibition [18] | inhibition [19] | inhibition [20]
Cc1cc(-c2ccco2)cc(C)c1/C=C/c1cncc(-c2nn[nH]n2)c1 | 1.42% | 1.22% | 0.57% | 4.5% | -2.85% | 1.37% | 2.25% | -0.94% | 2.32% | 1.3% | 1.98% | 1.62% | 3.34% | -1.5% | 1.06% | 0.61% | 0.42% | 1.36% | -0.21% | -0.49%
NC(=O)c1sc(-n2cnc3cc(C(F)(F)F)ccc32)cc1OCc1ccccc1Br | 10.3% | 21% | 69.5% | 2.94% | 4.97% | 2.24% | 4.4% | -0.7% | 3.85% | 2.13% | 7.58% | 2.82% | 0.29% | -2.64% | 0.95% | 0.33% | 1.77% | 1.13% | -0.33% | -0.64%
COc1cccc(-n2ncc3c(N/N=C/c4ccncc4)ncnc32)c1 | 6.71% | 2.19% | 3.32% | 8.59% | 52.1% | 9.86% | 38.4% | 6.17% | 30.2% | 26.5% | 73.8% | 15.7% | 59.2% | 4.62% | 4.88% | 6.46% | 7.36% | 1.64% | 5.33% | 1.63%
CCn1c(-c2nonc2N)nc2c(C#CCN)ncc(OCCCN)c21 | -9.04% | -5.66% | -6.34% | -4.74% | 7.13% | -2.4% | 1.59% | -1.23% | 0.9% | 0.54% | -1.61% | 0.79% | -3.58% | -5.07% | -6.11% | -5.48% | -4.01% | -0.39% | 0.07% | 0.2%
CCn1c(-c2nonc2N)nc2c(C#CC(C)(C)O)ncc(OCC3CCNCC3)c21 | 8.54% | 4.55% | 3.24% | 9.22% | 0.35% | -2.47% | 34.8% | 1.63% | 1.19% | -4.47% | 2.15% | 2.07% | 5.41% | -3.92% | -4.46% | 2.75% | 1.72% | 2.1% | 2.17% | -2.28%
Fc1ccc(-c2ncn(C3CCNCC3)c2-c2ccnc(Oc3ccccc3)n2)cc1 | 5.18% | 3.38% | 3.09% | 6.21% | -0.44% | -7.44% | – | -0.76% | 3.02% | -2.88% | -3.36% | 2.11% | 1.98% | – | -4.15% | 2.42% | 3.05% | 0.57% | 0.22% | -3.91%
CCn1c(-c2nonc2N)nc2c(C#CC(C)(C)O)ncc(OC[C@@H]3CCCN3)c21 | 0.02% | -0.2% | -3.86% | 4.43% | -3.96% | 4.88% | 33.9% | -2.54% | 1.4% | 0.24% | 1.07% | -1.1% | 1% | -4.88% | 0.19% | 0.85% | -1.35% | -1.3% | -0.44% | -1.58%
